Laboratory results: PubChem BioAssay AID1159580 (chemical genetic matrix, 2015)
Values joined by “and” are separate entries in the source; they are usually repeats but may differ in a detail not shown here. Equal entries are not always repeated. Screen size: about 5,500 compounds; about 2,000 (36%) were called active. Roughly 18% stayed inconclusive and do not appear here. Cut-off read from the data, not from the text of the source: active = normalized growth mostly below about 0.91 (no sharp cut-off); inconclusive = no clear call, values can overlap the other calls; inactive = mostly above about 0.92. The list shows a part of the results.

Experiment: chemical genetic growth profiling, strain panel (AID 1159580);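 note: tested at 20 µM; growth read once vehicle control cultures reached saturation at 30 °C; 1 = growth at the plate median or of vehicle wells; lower values mean less growth of the strain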
Details: S. cerevisiae deletion strains, growth OD

Measured: normalized growth

CN(C)CC/C=C1/c2ccccc2COc2ccccc21
inactive: locus YAL021C, strain ccr4, active compounds read low 0.99 | locus YAL026C, strain drs2, active compounds read low 1.03 | locus YAL030W, strain snc1, active compounds read low 1.02 | locus YBL061C, strain skt5, active compounds read low 1.02 | locus YBR009C, strain hhf1, active compounds read low 1.01 | locus YBR021W, strain FUR4, active compounds read low 0.991 | locus YBR023C, strain chs3, active compounds read low 1.03 | locus YBR171W, strain sec66, active compounds read low 1.05 | locus YBR229C, strain ROT2, active compounds read low 1 | locus YBR231C, strain swc5, active compounds read low 1.04 | locus YBR279W, strain paf1, active compounds read low 1.01 | locus YCL011C, strain gbp2, active compounds read low 1.03 | locus YCL016C, strain dcc1, active compounds read low 1.02 | locus YCL029C, strain bik1, active compounds read low 1.02 | locus YCL069W, strain vba3, active compounds read low 1.03 | locus YCR088W, strain abp1, active compounds read low 1.03 | locus YDL005C, strain med2, active compounds read low 1.05 | locus YDL035C, strain GPR1, active compounds read low 1.03 | locus YDL040C, strain nat1, active compounds read low 1.02 | locus YDL074C, strain BRE1, active compounds read low 1.01 | locus YDL101C, strain DUN1, active compounds read low 1.02 | locus YDL134C, strain PPH21, active compounds read low 1.01 | locus YDL185W, strain tfp1, active compounds read low 1.03 | locus YDL192W, strain arf1, active compounds read low 1.03 | locus YDR001C, strain nth1, active compounds read low 1.01 | locus YDR069C, strain doa4, active compounds read low 1.02 | locus YDR101C, strain arx1, active compounds read low 0.992 | locus YDR137W, strain rgp1, active compounds read low 1.14 | locus YDR159W, strain sac3, active compounds read low 1.05 | locus YDR162C, strain NBP2, active compounds read low 1.02 | locus YDR195W, strain ref2 1.05 | locus YDR297W, strain sur2, active compounds read low 1.03 | locus YDR318W, strain mcm21, active compounds read low 1.02 | locus YDR334W, strain swr1, active compounds read low 1.02 | locus YDR335W, strain msn5, active compounds read low 1.02 | locus YDR388W, active compounds read low 1.03 | locus YDR392W, strain spt3, active compounds read low 0.987 | locus YDR502C, strain sam2, active compounds read low 1.02 | locus YEL003W, strain gim4, active compounds read low 1.03 | locus YEL037C, strain rad23, active compounds read low 1.02 | locus YEL061C, strain CIN8 (second series), active compounds read low 1.02 | locus YEL061C, strain CIN8, active compounds read low 1.01 | locus YER015W, strain faa2, active compounds read low 0.977 | locus YER016W, strain bim1, active compounds read low 1.01 | locus YER110C, active compounds read low 1.02 | locus YER111C, strain swi4, active compounds read low 1.03 | locus YER155C, strain BEM2 (second series), active compounds read low 1.01 | locus YER155C, strain BEM2, active compounds read low 1.01 | locus YER167W, strain BCK2, active compounds read low 1.01 | locus YFR010W, strain ubp6, active compounds read low 1.02 | locus YGL078C, strain dbp3, active compounds read low 1.01 | locus YGL086W, strain mad1, active compounds read low 1 | locus YGL167C, strain pmr1, active compounds read low 1.03 | locus YGL173C, strain kem1, active compounds read low 1.03 | locus YGL227W, strain vid30, active compounds read low 1.01 | locus YGL240W, strain doc1, active compounds read low 1 | locus YGL248W, strain PDE1, active compounds read low 1 | locus YGL253W, strain hxk2, active compounds read low 1.02 | locus YGR078C, strain PAC10, active compounds read low 1.01 | locus YGR135W, strain pre9, active compounds read low 1.03 | locus YGR229C, strain SMI1, active compounds read low 1.02 | locus YGR252W, strain gcn5, active compounds read low 0.972 | locus YHR013C, strain ard1, active compounds read low 0.983 | locus YHR027C, strain rpn1, active compounds read low 0.983 | locus YHR030C, strain SLT2, active compounds read low 1.02 and 1.03 | locus YHR079C, strain IRE1 (second series), active compounds read low 1.03 | locus YHR079C, strain IRE1, active compounds read low 1.06 | locus YHR094C, strain hxt1, active compounds read low 1.01 | locus YHR129C, strain ARP1, active compounds read low 1.01 | locus YHR142W, strain chs7, active compounds read low 1.02 | locus YHR200W, strain rpn10, active compounds read low 1.04 | locus YIL066C, strain RNR3, active compounds read low 1.02 | locus YIL073C, strain SPO22, active compounds read low 1.11 | locus YIL125W, strain kgd1, active compounds read low 1.01 | locus YIR030C, strain dcg1, active compounds read low 1.01 | locus YJL092W, strain hpr5, active compounds read low 1.03 | locus YJL095W, strain BCK1 (second series), active compounds read low 1.03 | locus YJL095W, strain BCK1, active compounds read low 0.992 and 1.03 | locus YJL115W, strain asf1, active compounds read low 1.03 | locus YJL129C, strain trk1, active compounds read low 1.06 | locus YJL134W, strain LCB3, active compounds read low 1.01 | locus YJL154C, strain vps35, active compounds read low 1.02 | locus YJL164C, strain tpk1, active compounds read low 1.02 | locus YJL166W, strain qcr8, active compounds read low 1.01 | locus YJL168C, strain set2, active compounds read low 1.01 | locus YJL187C, strain SWE1 (second series), active compounds read low 1.01 | locus YJR043C, strain POL32, active compounds read low 1.01 | locus YJR066W, strain TOR1, active compounds read low 0.931 | locus YKL009W, strain mrt4, active compounds read low 1.03
